Screening data as filed in PubChem.
VP16 counter: counter-screen for ROR gamma inhibitors: Gal4-VP16 reporter; 310,000 compounds, 3.5% hits; AID 2546; Potency, µM (series often up to 53.6 µM), for inactives: top-dose activity, negative = inhibition, usual class: inhibitors; Drosophila S2 Gal4-VP16 UAS-luciferase, luminescence, 20 h;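 also: Gal4-VP16 expression switched on by copper sulfate through the metallothionein promoter; nearly all actives have a fitted effect of over 50% in size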
ELG1 DNA repair: inhibitors of ELG1-dependent DNA repair in HEK293T cells; HEK293T ELG1-luciferase reporter, luminescence, 16 h; DNA damage induced by 5-fluorouridine; Potency, µM (titrated, usually from 46.1 µM), inactives show top-dose activity change, negative = inhibition, most hits filed as inhibitors; 330,000 compounds, 2.3% hits; also: nearly all actives have a fitted effect of over 55% in size
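Cells (2,000 per well) received 5-fluorouridine plus test compound or DMSO and were incubated 16 hr at 37 °C, 5% CO2. Luciferase activity was read by luminescence 30 min after ONE-Glo addition; signal suppression marked inhibition of damage-induced ELG1 function.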
RORg inh: blocks mouse ROR gamma transcriptional activity; P51450; Drosophila S2 Gal4-RORgamma UAS-luciferase reporter, 20 h; Potency, µM (titrated, usually from 53.6 µM), inactives show at the top dose activity change, negative = inhibition, actives largely listed as inhibitors; 310,000 compounds, 5.4% hits; AID 2551; also: nearly all actives have a fitted effect of over 60% in size
Target sequence (P51450 whole entry, looked up, the tested form may be a part): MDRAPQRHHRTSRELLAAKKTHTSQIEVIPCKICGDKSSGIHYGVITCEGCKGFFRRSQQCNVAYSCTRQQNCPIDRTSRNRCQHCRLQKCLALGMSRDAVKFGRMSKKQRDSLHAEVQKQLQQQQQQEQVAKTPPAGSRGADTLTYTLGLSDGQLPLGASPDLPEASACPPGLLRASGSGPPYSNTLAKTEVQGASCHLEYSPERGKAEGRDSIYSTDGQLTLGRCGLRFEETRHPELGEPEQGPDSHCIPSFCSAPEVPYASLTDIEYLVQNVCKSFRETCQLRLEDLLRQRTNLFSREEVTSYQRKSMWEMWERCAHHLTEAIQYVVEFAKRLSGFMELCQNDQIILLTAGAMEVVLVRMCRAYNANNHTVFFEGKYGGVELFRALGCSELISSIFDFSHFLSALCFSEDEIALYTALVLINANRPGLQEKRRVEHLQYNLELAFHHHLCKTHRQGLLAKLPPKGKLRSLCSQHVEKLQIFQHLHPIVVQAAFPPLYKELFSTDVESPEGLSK
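Luminescence from a UAS-regulated Photinus luciferase reporter in stably transfected Drosophila Schneider cells is measured; decreased signal marks ROR gamma inhibition. Fusion expression is induced by 700 uM copper sulfate for 20 hr.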
12-LOX inh: blocks human arachidonate 12S-lipoxygenase | purified 12hLO, xylenol orange hydroperoxide absorbance | 580,000 compounds, 1.1% hits | AID 1671190 | Potency, µM (doses to about 108 µM), inactives show top-dose activity change, negative = inhibition, actives largely listed as inhibitors | P18054
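Purified human 12hLO at 150 nM in 25 mM Hepes, 0.01% Triton X-100, pH 7.0, preincubated 15 min at room temperature with compound. Reaction started with 40 uM arachidonic acid, 30 min at room temperature. Hydroperoxide measured by Fe-xylenol orange, 573/405 nm absorbance ratio.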
DT40 TDP1 CPT: DT40-hTDP1 cell growth loss with CPT; chicken DT40 Tdp1-/-;hTDP1 cells + 20 nM CPT, ATP luminescence, 48 h; Potency, µM (titrated, usually from 46.2 µM), for inactives: at the highest dose activity change, negative = growth inhibition, usual class: inhibitors; 420,000 compounds, 12% hits; AID 686979; also: nearly all actives have a fitted effect of over 55% in size
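Chicken DT40 Tdp1-/- cells stably complemented with human TDP1 were seeded at 400 cells/well in medium containing 20 nM camptothecin, exposed to pin-transferred compounds, and grown at 37 °C for at least 48 hr. Viability was read as ATP luminescence.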
DT40 TDP1 no CPT: qHTS for Inhibitors of human tyrosyl-DNA phosphodiesterase 1 (TDP1): qHTS in cells in absence of CPT; DT40 Tdp1-/- hTDP1 cells, no CPT, ATP luminescence, 48 h; Potency, µM (titrated, usually from 46.2 µM), without a hit: at the top dose activity change, negative = growth inhibition, usual class: inhibitors; 420,000 compounds, 15% hits; AID 686978, 2013; also: nearly all actives have a fitted effect of over 55% in size
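Readout: luminescence from CellTiter-Glo after 30 min in the dark at RT. Cells: DT40 Tdp1-/- with stable hTDP1, 400/well. Exposure: compounds alone, ≥48 hr, 37 °C.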
Active calls of the source: *; ? = inconclusive; . = not tested or not shown. Only some compounds are listed: those with a hit (about 15% of all), similar ones and a draw of the others. Calls follow the shape of the dose curve; as a rule, active = well fitted curve in the direction sought with a large enough effect; inconclusive = small, poorly fitted or top-dose-only effect, or another doubt; inactive = no such curve, though single readings can be large; an effect the other way counts as inactive or inconclusive. % is scaled to controls: 0 for no effect and ±100 for the full control effect; potency is read from the fitted curve at half-maximal effect.

SMILES	VP16 counter	ELG1 DNA repair	RORg inh	12-LOX inh	DT40 TDP1 CPT	DT40 TDP1 no CPT
COc1cc(OC)c(NS(=O)(=O)c2ccc(Cl)c(C(=O)OC(C)C(=O)N3CCCC3)c2)cc1Cl (configuration not stated)	?	-18.5%	?	-19.4%	18.4µM*	20.6µM*
COCCn1c(=S)[nH]c2cc(C(=O)NCc3ccccc3)ccc2c1=O	.	.	.	12.4%	-5.2%	-26.4%
CCOCCOC(=O)c1[nH]c2c(c1C)C(=O)CC(c1cccs1)C2 (configuration not stated)	-3.0%	?	23.8%	-8.8%	1.03µM*	0.82µM*
COc1cc(CNC(=O)C2CCN(c3cn[nH]c(=O)c3)C2)cc(OC)c1 (configuration not stated)	.	.	.	30.6%	.	.
O=C1NC[C@H](c2ccccc2)OC(=O)[C@@H](Cc2ccc(F)cc2)CC/C=C/C[C@H]1CC(=O)N(CCO)Cc1ccccc1	.	5.17µM*	.	?	13µM*	11.6µM*
O=C(Nc1cccc(CNCCc2c[nH]c3ccccc23)c1)c1ccccc1Cl	9.2%	16.3%	-3.7%	?	?	18.4µM*
CCOc1ccc(-n2ccnc(NCc3ccccc3)c2=O)cc1	.	.	.	-66.6%	.	.
S=c1nc(NCCc2ccccc2Cl)c2ccccc2[nH]1	6.31µM*	?	1.58µM*	-3.0%	-27.7%	25.9µM*
O=C(Nc1ccc(-c2noc(-c3ccc(F)cc3)n2)cc1)c1ccc(Br)o1	.	.	.	-21.9%	.	.
Cc1cccc(NC(=O)Cn2c(-c3cnccn3)nc(C)c(CCO)c2=O)c1C	.	.	.	13.4%	.	.
COc1ccc2ccccc2c1C1NC(=O)NC(C)=C1[N+](=O)[O-] (configuration not stated)	11.2µM*	-1.2%	-35.9%	4.3%	-22.7%	-6.3%
Cc1ccccc1N=CC1=C(O)c2ccccc2C1=O	1.26µM*	?	0.199µM*	-15.9%	?	16.4µM*
CC(C)COC(=O)CN1C(=O)S/C(=C/c2ccc(Cl)cc2)C1=O	.	.	.	24.1%	.	.
CO[C@@H]1CO[C@H]2[C@@H]1OC[C@@H]2NC(=S)Nc1ccc(Cl)cc1	.	.	.	79.4µM*	.	.
CCc1nc2c(OCc3ccc(C(F)(F)F)cc3)cccn2c1N(C)C(=O)c1ccc(OC)cc1	.	.	.	-24.1%	10.3µM*	13µM*
CC(C)(C)NS(=O)(=O)c1ccc(OCC(=O)NCc2ccco2)cc1	-0.5%	0.8%	4.8%	-2.0%	4.6%	5.3%
Cc1nn(C)c(C)c1CN(Cc1nc(CCC(C)C)no1)C(C)C	3.98µM*	?	7.08µM*	-0.6%	2.31µM*	0.581µM*
COc1cc(NC(=O)CCCN2C(=O)CCn3nc(-c4cn(C)c5ccccc45)cc32)cc(OC)c1	.	.	.	-21.2%	?	18.4µM*
FC(F)(F)c1ccc(N/N=C/c2cccc(Br)c2)nc1	.	.	.	-20.9%	.	.
CN1/C(=C\C(=S)NC(=O)c2ccc([N+](=O)[O-])cc2)C(C)(C)c2ccccc21	3.98µM*	8.8%	3.55µM*	?	16.4µM*	23.1µM*
CCN(Cc1ccc(C(N)=O)cc1)C1CCCC1	.	.	.	-28.2%	.	.
O=C(Nc1ccc(Br)cc1)c1cc(Br)c(Br)s1	1.1%	.	?	.	?	18.8µM*
c1csc(CNc2ncncc2-c2ccc3c(c2)OCO3)c1	-14.0%	.	-14.7%	28.2µM*	?	?
Cc1nn(C)c(C)c1S(=O)(=O)N(CC(=O)NCCCOC(C)C)c1ccc(C(C)C)cc1	-3.6%	1.3%	-1.7%	14.9%	-16.7%	?
CCN1CCN(CCN2CC3(CCN(C4CCOCC4)CC3)OC2=O)CC1	.	.	.	72.5%	.	.
SMILES	VP16 counter	ELG1 DNA repair	RORg inh	12-LOX inh	DT40 TDP1 CPT	DT40 TDP1 no CPT
CCc1cccc(NC(=O)CCc2c[nH]c3ccccc23)c1	.	.	.	-14.1%	.	.
CC(=O)Nc1cc(-c2cccc(F)c2)cn2c(-c3ccc(F)c(Cl)c3)cnc12	.	.	.	-22.5%	?	?
O=c1ccc(-c2ccccc2)nn1Cc1c(F)cccc1Cl	.	.	.	-19.6%	18.4µM*	?
COc1ccc(NC(=O)c2c(NC(=O)c3cccc(C)c3)sc3c2CCC3)cc1	.	.	.	-9.8%	8.3%	2.6%
Cc1cc(-c2n[nH]c(=S)n2/N=C/C=C/c2ccccc2)n[nH]1	?	12.7%	-38.3%	?	-23.6%	-8.7%
CNC(=O)c1c(NC(=O)Cc2coc3cc(C)ccc23)sc2c1CCCC2	.	.	.	-7.4%	.	.
CC(C)CNC(=O)CCNC(=O)c1ccccc1	.	.	.	3.2%	.	.
OC(COC(c1ccccc1)c1ccccc1)CN1CCN(c2ccccn2)CC1 (configuration not stated)	0.1%	?	15.3%	-21.0%	-21.1%	?
COc1ccc2c(C)cc(SCC(=O)Nc3nsc(-c4ccccc4C)n3)nc2c1	.	.	.	-6.9%	?	14.6µM*
COc1ccc(C(=O)N2CCc3ccc(C(=O)NCc4ccc(C)o4)cc32)cc1	.	.	.	24.2%	.	.
CNc1nc(N)c([N+](=O)[O-])c(Nc2ccccc2OC)n1	0.3%	?	-22.0%	95.8%	?	20.6µM*
CCC1(N2CCN(C(=O)Nc3cc(Cl)ccc3OC)CC2)CCN(C(=O)NC)C1 (configuration not stated)	.	.	.	32.9%	.	.
O=C(c1cccs1)N1CCC2(CC1)NCCc1c2[nH]c2ccccc12	.	.	.	6.3%	.	.
CCOC(=O)c1ccccc1NC(=O)CSc1c(C(C)C)cnc2c1c(=O)n(C)c(=O)n2C	.	.	.	-43.4%	.	.
Cc1ccc(-n2c(Cc3ccccc3)n[nH]c2=S)cc1	10µM*	0.0%	3.98µM*	?	1.5%	11.8%
COC(=O)c1cccc(C(=O)NCc2ccccc2)c1	.	.	.	15.6%	.	.
C/C(=N\NC(=O)c1ccccc1F)c1cccc(NC(=O)c2ccccc2)c1	-4.7%	?	-16.7%	3.0%	-24.2%	-18.4%
O=[N+]([O-])c1cc(C(F)(F)F)ccc1N1CCN(CCOc2cccc(Cl)c2)CC1	.	.	.	12.0%	.	.
CN1C(=O)C(CC(=O)NC2CCC(O)CC2)(Cc2ccccc2)c2ccccc21 (configuration not stated)	.	.	.	47.7%	.	.
O=C(C1CCC(Cn2c(=S)[nH]c3ccccc3c2=O)CC1)N1CCOCC1 (configuration not stated)	?	-22.5%	11.2µM*	-6.3%	-1.6%	-25.1%
